For 40 molecules, Potency results are on record in PubChem BioAssay (Tox21).

Where “and” joins values, the source holds several entries; their conditions need not be identical. Identical values can stand only once. Results filed as inconclusive are left out. A call without a number means that no potency is given here. Some structures have more than one record in an assay (separate samples or runs), and their calls can disagree. Calls of active or inactive are those of the source. The call rests on the fitted dose curve; in most records, active means well fitted activation curve with a large enough effect in the repeat runs; inconclusive means weak or mixed curves; inactive means flat fitted curve, though single readings scatter.
Potency means the concentration at half of the fitted maximal effect.

This test in a line: A CellTox Green Cytotoxicity Assay to monitor cytotoxicity in HEK293 cells - 32 hour (AID 1224881). Further: nearly all actives have a fitted effect of over 40% in size. As to conditions: CellTox Green fluorescence; series mostly up to 76.8 µM. The source says: National Center for Advancing Translational Sciences [NCATS]
NIH Chemical Genomics Center [NCGC]
U.S. Environmental Protection Agency [EPA]
National Institutes of Environmental Health Sciences [NIEHS]
National Toxicology Program [NTP]
Cell-based models are critical for drug discovery. Determining the natural cytotoxic effects resulting from test compounds is an essential research activity. A CellTox Green Cytotoxicity Assay to monitor cytotoxicity in real time of continues cell culture during 40 hours of the compound treatment was used to screen Tox21 10K library compounds in Hek293 cells. CellTox Green Cytotoxicity Assay is a nonlytic, homogeneous, biofluorescent method to measure cytotoxicity in cell culture after experimental manipulation. The assay system uses a proprietary asymmetric cyanine dye that is excluded from viable cells but preferentially stains the dead cell's DNA. […] Viable cells produce no appreciable increases in fluorescence. Therefore, the fluorescence signal produced by the binding interaction with dead cell DNA is proportional to cytotoxicity.
The mixture of Hek293 cell suspension and reagents were dispensed at 600cells/6 ul/well in 1536-well tissue culture treated black solid bottom plates using a Multidrop dispenser. After the assay plates were incubated at a 37 C/5% CO2 incubator for 5 hours, 23 nL of compounds dissolved in DMSO, positive and negative controls was transferred to the assay plate by a pintool work station. The plates were incubated at 37 C for 40 hours. The fluorescence intensity were measured at 0h, 8h, 16h, 24h, 32h and 40h time points using ViewLux plate reader during compound treatment.
Consider `O=C(O)Cc1cccc2ccccc12`, for which the Potency entry was “inactive”.
Turning to `Cc1cccc(C)c1O`, the Potency result was “inactive”.
Consider `CCN(CC)CCOC(=O)c1ccc(N)cc1`, for which the Potency entry is “inactive”.
As for `CCCCCCCC(=O)OCC(O)CO` (stereo not given), the Potency entry was “inactive”.
`C=C(C)OC(C)=O`: the Potency result is “inactive”.
Next, `C1CNCCN1`: “inactive”; `COC1=CC(=O)C[C@@H](C)[C@]12Oc1c(Cl)c(OC)cc(OC)c1C2=O`: “inactive”.
For the molecule `C=CC(=O)NC(C)(C)CS(=O)(=O)O`, the Potency result is “inactive and 43.6 µM (active)”.
On to `COCCOCCOC`, for which the Potency entry was “inactive”.
Consider `CCn1cc(C(=O)O)c(=O)c2ccc(C)nc21`, for which the Potency entry was “inactive”.
The result for `C[C@]12CC[C@@H]3c4ccc(O)cc4C[C@@H](CCCCCCCCCS(=O)CCCC(F)(F)C(F)(F)F)[C@H]3[C@@H]1CC[C@@H]2O` (stereo not given in full) reads “inactive”; that for `c1ccc2[nH]c(-c3cscn3)nc2c1`, “inactive”; that for `CC1=NN(c2ccccc2)C(=O)C1`, “inactive”.
The result for `NC(N)=NC(N)=NCCc1ccccc1` reads “inactive”; that for `CN(C)C=O`, “inactive”; that for `CCc1cc(C(N)=S)ccn1`, “inactive”.
The result for `C[C@]12C=CC(=O)C=C1CC[C@@H]1[C@@H]2C(=O)C[C@@]2(C)[C@H]1CC[C@]2(O)C(=O)CO` reads “inactive”; that for `NC(=O)NO`, “inactive”.
On to `CCCCCCCCCCCCCC(=O)OC(C)C`, for which the Potency result was “inactive”.
Turning to `COCC(C)N` (stereo not given), the Potency entry was “inactive”.
On to `CO[C@H]1C=CO[C@@]2(C)Oc3c(C)c(O)c4c(O)c(c(/C=N/N5CCN(C)CC5)c(O)c4c3C2=O)NC(=O)/C(C)=C\C=C[C@H](C)[C@H](O)[C@@H](C)[C@@H](O)[C@@H](C)[C@H](OC(C)=O)[C@@H]1C`, for which the Potency result was “inactive”.
The result for `Nc1ccc(N=Nc2ccccc2)c(N)n1` reads “inactive”; that for `COc1cc(O)c(C(=O)c2ccccc2)cc1S(=O)(=O)O`, “inactive”; that for `COc1ccc(O)cc1`, “inactive”.
Take `O=C1OC(c2ccc(O)cc2)(c2ccc(O)cc2)c2ccccc21`: the Potency entry is “inactive”.
For the molecule `COc1cc2c(c(OC)c1OC)-c1ccc(OC)c(=O)cc1[C@@H](NC(C)=O)CC2`, the Potency entry is “inactive”.
`O=[N+]([O-])c1ccc(O)cc1`: the Potency entry is “inactive”.
For `CCCCCCCCOc1ccc(C(=O)c2ccccc2)c(O)c1`, the Potency entry was “inactive”.
Next, `CCCCCCCCCCCCCCCCCC(=O)OCC(O)CO` (stereo not given): “inactive”.
The result for `Cc1cccc(Nc2cc(Cl)nc(SCC(=O)O)n2)c1C` reads “inactive”; that for `C[C@]12C[C@H](O)[C@H]3[C@@H](CCC4=CC(=O)CC[C@@]43C)[C@@H]1CC[C@@H]2C(=O)CO`, “inactive”; that for `CC(=O)OC/C=C(C)/C=C/C=C(C)/C=C/C1=C(C)CCCC1(C)C`, “inactive”.
Next, `NC(=O)OCC(COC(N)=O)c1ccccc1`: “inactive”.
On to `Nc1cccc(N)c1`, for which the Potency result was “inactive”.
As for `C/C=C/c1ccc(O)c(OC)c1`, the Potency result is “inactive”.
For `CC(=O)c1ccc(S(=O)(=O)NC(=O)NC2CCCCC2)cc1`, the Potency entry was “inactive”.
In the case of `COc1ccc(C(=O)c2ccccc2)c(O)c1`, the Potency result is “inactive”.
Next, `NC(=O)c1ccc([N+](=O)[O-])cc1Cl`: “inactive”.
In the case of `COc1ccccc1O`, the Potency result is “inactive”.
In the case of `CC(=O)/C=C/C1=C(C)CCCC1(C)C`, the Potency result was “inactive”.
